Inconclusive results are not listed. Active and inactive are the calls of the source. Unless noted, calls follow the shape of the dose curve; as a rule, active = well fitted curve in the direction sought with a large enough effect; inconclusive = small, poorly fitted or top-dose-only effect, or another doubt; inactive = no such curve, though single readings can be large; an effect the other way counts as inactive or inconclusive.
What was measured:
[1] = biological target: Estrogen receptor (Homo sapiens) (UniProt P03372); assay: qHTS assay for small molecule antagonists of estrogen receptor alpha signaling (AID 588513; active = well fitted curve in the direction sought with a large enough effect in the signal ratio, with a control signal flat, not every such curve was filed as active; the % refers to the signal ratio; also: % is scaled to controls: 0 for no effect and ±100 for the full control effect)
Sequence of Estrogen receptor (Homo sapiens) (P03372 whole entry, looked up): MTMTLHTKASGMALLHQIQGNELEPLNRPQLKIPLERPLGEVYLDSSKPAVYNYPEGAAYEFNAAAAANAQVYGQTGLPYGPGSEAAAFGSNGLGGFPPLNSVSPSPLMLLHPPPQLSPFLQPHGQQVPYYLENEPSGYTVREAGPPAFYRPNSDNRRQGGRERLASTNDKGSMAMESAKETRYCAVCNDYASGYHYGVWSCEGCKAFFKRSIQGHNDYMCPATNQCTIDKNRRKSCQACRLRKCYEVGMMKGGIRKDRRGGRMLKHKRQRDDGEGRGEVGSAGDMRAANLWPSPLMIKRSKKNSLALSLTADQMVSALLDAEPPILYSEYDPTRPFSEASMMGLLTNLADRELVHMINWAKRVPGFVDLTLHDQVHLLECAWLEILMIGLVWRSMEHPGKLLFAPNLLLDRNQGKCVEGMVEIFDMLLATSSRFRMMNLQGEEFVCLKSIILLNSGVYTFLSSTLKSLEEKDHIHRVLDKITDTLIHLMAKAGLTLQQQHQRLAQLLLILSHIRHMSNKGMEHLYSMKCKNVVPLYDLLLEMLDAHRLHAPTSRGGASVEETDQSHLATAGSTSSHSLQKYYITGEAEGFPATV
Outline: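 ER-alpha-UAS-bla GripTite HEK 293 cells in medium with 2% charcoal/dextran-treated FBS were preincubated 4 h at 37 C, dosed with compound (1:2 titration), stimulated with 0.5nM 17-beta-estradiol for 18 h, then read by CCF4 beta-lactamase fluorescence.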

[2] = biological target: Peroxisome proliferator-activated receptor delta (Homo sapiens) (UniProt Q03181); assay: qHTS assay for small molecule agonists of peroxisome proliferator-activated receptor delta signaling (AID 588534; calls by dose curve;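 also: 0% = DMSO basal wells and 100% = positive control agonist at 10 µM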)
Sequence of Peroxisome proliferator-activated receptor delta (Homo sapiens) (Q03181 whole entry, looked up): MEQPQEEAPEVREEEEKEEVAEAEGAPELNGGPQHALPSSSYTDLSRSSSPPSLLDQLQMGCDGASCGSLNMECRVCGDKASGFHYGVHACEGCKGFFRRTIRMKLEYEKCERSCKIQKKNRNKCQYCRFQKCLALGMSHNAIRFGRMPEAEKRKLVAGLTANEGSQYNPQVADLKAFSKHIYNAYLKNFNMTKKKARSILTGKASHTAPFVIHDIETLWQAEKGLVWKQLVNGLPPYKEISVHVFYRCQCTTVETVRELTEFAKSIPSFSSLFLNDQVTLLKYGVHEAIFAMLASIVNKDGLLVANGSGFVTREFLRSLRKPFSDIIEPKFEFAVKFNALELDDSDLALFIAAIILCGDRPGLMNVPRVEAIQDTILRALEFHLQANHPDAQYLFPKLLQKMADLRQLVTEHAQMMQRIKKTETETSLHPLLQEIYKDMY
Outline: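 Cell-based beta-lactamase reporter assay run in agonist mode: cells seeded and incubated 5 hrs at 37 C, compounds added and incubated 18 hrs at 37 C. CCF4 dye fluorescence read after 2 hrs at RT; EC50 and efficacy from Hill fits.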

[3] = qHTS assay for small molecule antagonists of peroxisome proliferator-activated receptor delta signaling (AID 588535); details: HEK293T PPARd-UAS-bla, beta-lactamase FRET ratio, 18 h; 460 nm channel;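 also: cells co-treated with a PPAR-delta agonist as stimulator during compound exposure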
Outline: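 GeneBLAzer PPAR-delta-UAS-bla HEK293T cells in medium with 2% charcoal/dextran FBS were preincubated 5 hrs at 37 C, then given compounds, incubated 18 hrs at 37 C, and read by CCF4 beta-lactamase fluorescence; IC50 from Hill fits.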

[4] = biological target: Peroxisome proliferator-activated receptor gamma (Homo sapiens) (UniProt P37231); assay: qHTS assay for small molecule agonists of peroxisome proliferator-activated receptor gamma signaling (AID 588536; active = well fitted curve in the direction sought with a large enough effect in the signal ratio, with a control signal flat, not every such curve was filed as active; the % refers to the signal ratio;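 also: 0% = DMSO basal wells and 100% = rosiglitazone at 2 µM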)
Sequence of Peroxisome proliferator-activated receptor gamma (Homo sapiens) (P37231 whole entry, looked up): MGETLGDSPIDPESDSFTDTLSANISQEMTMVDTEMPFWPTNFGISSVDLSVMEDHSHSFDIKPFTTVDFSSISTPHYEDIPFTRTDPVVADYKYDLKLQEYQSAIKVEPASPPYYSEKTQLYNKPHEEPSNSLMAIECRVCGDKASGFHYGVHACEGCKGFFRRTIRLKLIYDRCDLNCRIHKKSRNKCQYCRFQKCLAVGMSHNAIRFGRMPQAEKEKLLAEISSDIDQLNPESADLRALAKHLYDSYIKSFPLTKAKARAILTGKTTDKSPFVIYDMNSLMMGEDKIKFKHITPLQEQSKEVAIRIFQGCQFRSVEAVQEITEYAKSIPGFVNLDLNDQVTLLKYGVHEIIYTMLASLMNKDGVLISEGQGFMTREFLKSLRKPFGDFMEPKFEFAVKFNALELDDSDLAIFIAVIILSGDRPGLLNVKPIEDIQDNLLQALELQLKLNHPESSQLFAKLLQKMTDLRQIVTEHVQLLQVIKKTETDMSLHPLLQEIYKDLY
Outline: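 Test agents, titrated, stimulated HEK293 UAS-bla cells overnight (16 h, 37 C). Substrate CCF4 was then added for two hours at room temperature before fluorescence reading.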

[5] = biological target: Vitamin D3 receptor (Homo sapiens) (UniProt P11473); assay: qHTS assay for small molecule antagonists of vitamin D receptor signaling (AID 588541; calls by dose curve;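 also: receptor activated by calcitriol during compound treatment; series mostly up to about 77 µM; % is scaled to controls: 0 for no effect and ±100 for the full control effect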)
Sequence of Vitamin D3 receptor (Homo sapiens) (P11473 whole entry, looked up): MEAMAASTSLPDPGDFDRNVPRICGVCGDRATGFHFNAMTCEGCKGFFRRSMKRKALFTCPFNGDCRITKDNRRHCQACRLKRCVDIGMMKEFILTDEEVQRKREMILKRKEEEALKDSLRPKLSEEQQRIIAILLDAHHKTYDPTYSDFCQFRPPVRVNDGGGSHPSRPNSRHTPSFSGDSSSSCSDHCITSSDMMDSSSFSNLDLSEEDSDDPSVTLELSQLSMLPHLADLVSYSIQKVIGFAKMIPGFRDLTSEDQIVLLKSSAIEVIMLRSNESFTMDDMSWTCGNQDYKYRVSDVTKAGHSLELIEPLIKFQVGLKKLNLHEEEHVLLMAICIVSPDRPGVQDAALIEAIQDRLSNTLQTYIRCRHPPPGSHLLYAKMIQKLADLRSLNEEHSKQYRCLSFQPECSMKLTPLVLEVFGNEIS
Outline: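 VDR-UAS-bla HEK293T cells (2000/well, 2% charcoal-stripped FBS) were treated with titrated compounds plus 1-alpha,25-dihydroxyvitamin D3 (50 nM or 3 nM final) for 16 h at 37 C. CCF4 beta-lactamase fluorescence was read; Hill fits gave IC50.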

[6] = qHTS assay for small molecule agonists of retinoid X receptor alpha signaling (AID 588544; calls by dose curve;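 as to activation: 0% = DMSO basal wells and 100% = reference agonist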); details: HEK293T RXRa-UAS-bla, beta-lactamase reporter, 18 h; 530 nm emission
[7] = biological target: Retinoic acid receptor RXR-alpha (Homo sapiens) (UniProt P19793); assay: as above
Sequence of Retinoic acid receptor RXR-alpha (Homo sapiens) (P19793 whole entry, looked up): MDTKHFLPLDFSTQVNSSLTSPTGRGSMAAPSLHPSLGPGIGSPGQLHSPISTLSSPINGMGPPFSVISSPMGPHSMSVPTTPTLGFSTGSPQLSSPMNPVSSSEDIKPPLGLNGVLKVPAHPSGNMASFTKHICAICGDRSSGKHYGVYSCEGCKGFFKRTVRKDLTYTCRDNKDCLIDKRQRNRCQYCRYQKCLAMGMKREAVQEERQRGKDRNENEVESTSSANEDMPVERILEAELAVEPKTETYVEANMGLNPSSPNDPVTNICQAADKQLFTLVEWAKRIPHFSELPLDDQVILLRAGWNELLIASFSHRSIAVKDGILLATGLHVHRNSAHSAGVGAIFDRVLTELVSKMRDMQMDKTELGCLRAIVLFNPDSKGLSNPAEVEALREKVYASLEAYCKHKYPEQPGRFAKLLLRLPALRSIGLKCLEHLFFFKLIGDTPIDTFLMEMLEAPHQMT

[8] = qHTS assay for small molecule antagonists of retinoid X receptor alpha signaling (AID 588546; active = well fitted inhibition curve with a large enough effect in the signal ratio, with a control signal flat, not every such curve was filed as active; the % refers to the signal ratio;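 also: cells stimulated with 9-cis-retinoic acid as agonist; % is scaled to controls: 0 for no effect and ±100 for the full control effect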); details: HEK293T RXRa-UAS-bla, beta-lactamase ratio, antagonist mode; measured here: W530 green channel, cytotoxicity proxy
Outline: (§1)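 Beta-lactamase reporter inhibition, read as CCF4 fluorescence ratio (ex 405, em 460/530 nm) after 2 h at RT. HEK293T UAS-bla cells, 2500/well, were stimulated with 9-cis-RA at 500 or 100 nM final alongside test compound for 18 h at 37 C.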

[9] = biological target: Retinoic acid receptor RXR-alpha (Homo sapiens) (UniProt P19793); assay: as above; details: HEK293T RXRa-UAS-bla, beta-lactamase ratio, antagonist mode
Outline: as §1

[10] = qHTS assay for small molecule activators of the p53 signaling pathway (AID 651743; active = well fitted activation curve with a large enough effect in the signal ratio, not every such curve was filed as active; the % refers to the signal ratio; also: series mostly up to about 92 µM; % of control where 0% means no effect); details: HCT-116 p53RE-bla, beta-lactamase FRET ratio, 16 h; activation: stronger effect = higher value
Outline: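 p53RE-bla HCT-116 cells with a stably integrated beta-lactamase reporter under p53 response elements were plated, rested 5 hours at 37 C/5% CO2, then exposed to compounds in DMSO for 16 hours at 37 C. LiveBLAzer B/G FRET substrate was read after 2 hours at room temperature.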

[11] = qHTS assay for environmental chemicals that activate the Aryl hydrocarbon Receptor (AhR) signaling pathway (AID 651777); details: 1A2-DRE human hepatoma cells, luciferase, 24 h; activation: stronger effect = higher value; also: % of control where 0% means no effect; nearly all actives have a fitted effect of over 15% in size
Outline: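 Measured luciferase activity, read 30 min after One-Glo addition at room temperature, from human hepatoma cells bearing a dioxin response element–CYP1A2 promoter reporter and exposed to compound for 24 hr at 37 C.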

[12] = biological target: Peroxisome proliferator-activated receptor alpha (Homo sapiens) (UniProt Q07869); assay: qHTS assay for small molecule agonists of the peroxisome proliferator-activated receptor alpha (PPARalpha) signaling pathway (AID 651778); details: PathHunter PPARalpha complementation, chemiluminescence, 6 h; max response: stronger effect = higher value; also: % of control where 0% means no effect
Sequence of Peroxisome proliferator-activated receptor alpha (Homo sapiens) (Q07869 whole entry, looked up): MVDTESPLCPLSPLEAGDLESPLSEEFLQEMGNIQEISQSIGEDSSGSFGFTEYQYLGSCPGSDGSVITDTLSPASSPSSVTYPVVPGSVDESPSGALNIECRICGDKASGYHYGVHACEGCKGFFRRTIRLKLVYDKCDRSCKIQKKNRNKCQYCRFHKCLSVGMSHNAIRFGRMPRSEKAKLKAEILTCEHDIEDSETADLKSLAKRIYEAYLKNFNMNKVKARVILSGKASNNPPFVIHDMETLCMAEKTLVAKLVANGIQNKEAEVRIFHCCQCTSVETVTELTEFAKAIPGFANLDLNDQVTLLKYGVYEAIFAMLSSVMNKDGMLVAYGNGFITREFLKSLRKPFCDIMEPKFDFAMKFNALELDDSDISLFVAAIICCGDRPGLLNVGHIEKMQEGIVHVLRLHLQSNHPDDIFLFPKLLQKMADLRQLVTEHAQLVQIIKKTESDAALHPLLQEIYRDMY
Outline: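 Cells plated at 2,000/well and held overnight at 37 C, 5% CO2, then compound added by pin tool for 6 hr; after PathHunter detection reagent and 60 min at room temperature, chemiluminescence from enzyme complementation was read.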

[13] = qHTS assay for small molecule agonists of the antioxidant response element (ARE) signaling pathway measured by Nrf2-dependant transcriptional activity (AID 720636; active = well fitted curve in the direction sought with a large enough effect in the repeat runs; an effect the other way counts as inactive or inconclusive;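 also: HepG2 cells with an ARE-driven luciferase reporter; % of control where 0% means no effect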)
Outline: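 In HepG2 cells engineered with an Nrf2-responsive luciferase gene, ARE induction was quantified as luminescence after 16 hr compound treatment at 37 C.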

[14] = qHTS assay for small molecule agonists of the antioxidant response element (ARE) signaling pathway measured by Nrf2-dependant transcriptional activity - cell viability counter screen (AID 720653; active = well fitted curve in the direction sought with a large enough effect in the repeat runs; an effect the other way counts as inactive or inconclusive; also: % is scaled to controls: 0 for no effect and ±100 for the full control effect); details: ARE-bla HepG2 viability, CellTiter-Glo ATP luminescence, 16 h; max response: stronger effect = lower value
Outline: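 ARE-bla HepG2 cells (2,000/well) rested 5 hrs at 37C/5% CO2, then exposed to compounds in DMSO for 16 hrs. Viability was read in the same wells as intracellular ATP by luminescence, 30 min at room temperature after reagent addition.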

[15] = qHTS assay for cell viability of HEK293 cells (AID 743288); details: ATP luminescence (CellTiter-Glo), 18 h; max response: stronger effect = lower value; also: % is scaled to controls: 0 for no effect and ±100 for the full control effect; nearly all actives have a fitted effect of over 50% in size
Outline: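 Parental HEK293 cells were seeded at 2,000 cells/well, rested at least 5 h at 37 C, then exposed to compounds in DMSO for 18 h at 37 C. Viability was read as ATP-dependent luciferase luminescence after 30 min at room temperature.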

[16] = qHTS assay for cell viability of the p53RE-bla HCT-116 cell line (AID 743292); also: % is scaled to controls: 0 for no effect and ±100 for the full control effect; nearly all actives have a fitted effect of over 55% in size
Outline: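 Intracellular ATP of p53RE-bla HCT-116 cells measured by luciferase luminescence following 16 h compound incubation at 37 C; DMSO-only wells served as vehicle controls.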

[17] = biological target: Nuclear receptor subfamily 1 group I member 2 (Rattus norvegicus) (UniProt Q9R1A7); assay: qHTS assay for small molecule activators of the rat pregnane X receptor (rPXR) signaling pathway (AID 651751; call rule not given here; also: 0% is about no effect); details: rPXR reporter cells, luciferase (One-Glo), 24 h
Sequence of Nuclear receptor subfamily 1 group I member 2 (Rattus norvegicus) (Q9R1A7 whole entry, looked up): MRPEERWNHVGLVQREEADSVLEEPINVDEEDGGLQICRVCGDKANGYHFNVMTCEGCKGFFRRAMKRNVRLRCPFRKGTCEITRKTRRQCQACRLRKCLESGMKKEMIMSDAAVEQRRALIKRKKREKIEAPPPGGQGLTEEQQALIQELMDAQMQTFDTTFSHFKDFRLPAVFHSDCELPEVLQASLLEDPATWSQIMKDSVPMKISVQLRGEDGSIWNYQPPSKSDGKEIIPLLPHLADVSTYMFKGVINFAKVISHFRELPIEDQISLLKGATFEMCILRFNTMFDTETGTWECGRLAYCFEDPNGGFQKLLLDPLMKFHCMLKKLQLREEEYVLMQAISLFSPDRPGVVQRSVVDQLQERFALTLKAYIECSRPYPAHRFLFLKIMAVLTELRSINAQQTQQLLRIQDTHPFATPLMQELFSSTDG

[18] = biological target: Peroxisome proliferator-activated receptor gamma (Homo sapiens) (UniProt P37231); assay: qHTS assay for small molecule antagonists of peroxisome proliferator-activated receptor gamma signaling (AID 588537; active = well fitted inhibition curve with a large enough effect in the signal ratio, with a control signal flat, not every such curve was filed as active; the % refers to the signal ratio;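 also: reporter cells co-stimulated with 50 nM rosiglitazone agonist during compound treatment; % of control where 0% means no effect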)
Outline: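 PPAR-gamma-UAS-bla HEK293 cells (3000/well, 1% charcoal/dextran-stripped FBS) were preincubated 6-6.5 h at 37 C, given titrated compounds, then stimulated with 50 nM rosiglitazone for 16 h. Beta-lactamase activity was read with CCF4 dye; IC50 came from Hill fits.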

[19] = biological target: Vitamin D3 receptor (Homo sapiens) (UniProt P11473); assay: qHTS assay for small molecule agonists of vitamin D receptor signaling (AID 588543; calls by dose curve;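 also: 0% = DMSO basal and 100% = reference agonist control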)
Outline: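 GeneBLAzer VDR-UAS-bla HEK293T cells in 2% charcoal-stripped FBS medium were dosed with compound titrations for 16 h at 37 °C; CCF4 β-lactamase readout (405 nm ex, 460/530 nm em). EC50 and efficacy from Hill fits, normalized to 50 nM calcitriol (100%) and DMSO (0%).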

[20] = biological target: Thyroid hormone receptor beta (Homo sapiens) (UniProt P10828); assay: qHTS assay for small molecule agonists of thyroid hormone receptor beta signaling (AID 588545; calls by dose curve;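 also: 0% = DMSO only and 100% = 10 nM T3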)
Sequence of Thyroid hormone receptor beta (Homo sapiens) (P10828 whole entry, looked up): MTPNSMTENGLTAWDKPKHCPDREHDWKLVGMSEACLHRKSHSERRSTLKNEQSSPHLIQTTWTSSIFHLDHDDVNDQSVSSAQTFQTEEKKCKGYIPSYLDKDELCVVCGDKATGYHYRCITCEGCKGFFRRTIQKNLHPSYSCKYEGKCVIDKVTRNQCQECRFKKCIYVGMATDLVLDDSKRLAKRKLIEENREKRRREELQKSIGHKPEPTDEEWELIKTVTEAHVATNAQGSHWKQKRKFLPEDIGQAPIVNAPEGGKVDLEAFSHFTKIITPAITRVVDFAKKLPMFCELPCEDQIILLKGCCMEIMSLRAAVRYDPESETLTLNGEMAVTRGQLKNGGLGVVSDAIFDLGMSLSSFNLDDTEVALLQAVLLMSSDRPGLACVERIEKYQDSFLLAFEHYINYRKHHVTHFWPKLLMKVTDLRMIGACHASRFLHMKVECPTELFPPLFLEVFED
Outline: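 Stimulation of a TR-driven beta-lactamase reporter was quantified in GripTite HEK 293 cells. Compound series ran for 18 hrs; curves were normalized to T3 and DMSO controls and fitted to yield EC50.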

O=C1NCCN1Cc1ccc(Cl)nc1
-14.8%: max response [8]
inactive: Potency [1] | outcome [2] | Potency [4] | Potency [5] | Potency [7] | max response [9] -5.19% | activation [10] -0.206% | activation [11] -0.434% | max response [12] -0.72% | Potency [13] | max response [14] 1.67% | max response [15] 1.96% | Potency [16] | max response [17] 1.46%
-6.75%: max response [6]
-14.3%: max response [3]

CC1(C)Cc2cccc(O)c2O1
-1.21%: max response [6]
-5.33%: max response [8]
inactive: Potency [1] | Potency [4] | Potency [18] | Potency [5] | outcome [19] | Potency [7] | Potency [20] | max response [9] -3.15% | activation [11] 0.293% | max response [12] -0.718% | Potency [13] | max response [14] 7.61% | max response [15] 4.44% | Potency [16] | max response [17] 1.61%

O=[As](O)(O)O
6.63%: max response [3]
-18.2%: max response [6]
-3.47%: max response [8]
inactive: Potency [1] | outcome [2] | Potency [4] | Potency [7] | Potency [20] | max response [9] -6.13% | activation [10] -0.546% | activation [11] -0.386% | max response [12] 0.0106% | max response [14] -8.77% | max response [15] -4.83% | Potency [16] | max response [17] -1.48%

CCNP(=S)(OC)O/C(C)=C/C(=O)OC(C)C (configuration not stated)
inactive: Potency [1] | Potency [4] | Potency [18] | Potency [5] | outcome [19] | Potency [7] | Potency [20] | max response [9] 3.14% | activation [10] -1.45% | max response [12] -0.524% | Potency [13] | max response [14] -7.95% | max response [15] -5.26% | Potency [16]
-7.51%: max response [6]
-11.8%: max response [8]

CCSC(C)CC1CC(=O)C(/C(CC)=N/OC/C=C/Cl)=C(O)C1 (configuration not stated)
62.4%: max response [3]
-6.58%: max response [8]
inactive: Potency [1] | outcome [2] | Potency [18] | outcome [19] | Potency [20] | max response [9] 0.139% | activation [10] -5.66% | activation [11] -2.18% | max response [12] 0.0996% | Potency [13] | max response [14] -19.5% | max response [15] -16.3% | Potency [16]

Clc1ccc([C@@]2(Cn3cncn3)C[C@@H](Br)CO2)c(Cl)c1
-0.908%: max response [3]
-15.6%: max response [8]
inactive: Potency [1] | outcome [2] | Potency [4] | Potency [18] | Potency [5] | outcome [19] | Potency [20] | max response [9] -32.6% | activation [10] -2.11% | activation [11] 1.89% | Potency [13] | max response [14] 2.35% | max response [15] -20.7% | Potency [16]
